# Tests used:
# Test in all cases: DAPPL (digital affinity profiling via proximity ligation, sequencing); 10 mM Tris-HCl pH 7.5, 50 mM NaCl, 1 mM DTT, 4% glycerol, room temperature, 30 min; GST-TFs on glutathione beads, 16-mer random dsDNA library, 0.1% formaldehyde crosslink after washing; high values mean tight binding
# [1] = target: T1, FLI1 (Homo sapiens, UniProt Q01543 1-452); conditions: protein: recombinant; tags: N-terminal GST; dsDNA, one strand shown
# T1 sequence: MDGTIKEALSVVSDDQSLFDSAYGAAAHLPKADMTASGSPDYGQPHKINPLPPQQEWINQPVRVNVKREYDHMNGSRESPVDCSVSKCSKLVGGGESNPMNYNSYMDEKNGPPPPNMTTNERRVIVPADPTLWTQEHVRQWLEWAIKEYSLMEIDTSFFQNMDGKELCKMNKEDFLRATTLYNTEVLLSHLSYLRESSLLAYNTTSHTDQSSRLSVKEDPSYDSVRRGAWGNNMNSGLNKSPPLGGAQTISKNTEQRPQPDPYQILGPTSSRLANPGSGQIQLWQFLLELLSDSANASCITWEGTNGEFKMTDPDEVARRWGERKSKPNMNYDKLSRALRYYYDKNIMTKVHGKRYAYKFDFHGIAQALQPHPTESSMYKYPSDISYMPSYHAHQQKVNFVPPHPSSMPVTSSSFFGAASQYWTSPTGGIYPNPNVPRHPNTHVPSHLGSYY
# Method in brief: (§1)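 Human transcription factors were made in yeast as GST fusions, captured on glutathione beads and barcoded with DNA. With a tag-only sample included, the pool was incubated with 200 nmole of a random double-stranded 16-mer DNA library in Tris/NaCl/DTT/glycerol buffer at room temperature for 30 min, then crosslinked with 0.1% formaldehyde after washing, ligated by proximity, amplified and sequenced. For binding signal, each hexamer's read frequency for a factor is divided by its frequency for the tag-only sample.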
# [2] = target: T2, ELK1 (Homo sapiens, UniProt P19419 1-428); conditions: protein: recombinant; tags: N-terminal GST; dsDNA, one strand shown
# T2 sequence: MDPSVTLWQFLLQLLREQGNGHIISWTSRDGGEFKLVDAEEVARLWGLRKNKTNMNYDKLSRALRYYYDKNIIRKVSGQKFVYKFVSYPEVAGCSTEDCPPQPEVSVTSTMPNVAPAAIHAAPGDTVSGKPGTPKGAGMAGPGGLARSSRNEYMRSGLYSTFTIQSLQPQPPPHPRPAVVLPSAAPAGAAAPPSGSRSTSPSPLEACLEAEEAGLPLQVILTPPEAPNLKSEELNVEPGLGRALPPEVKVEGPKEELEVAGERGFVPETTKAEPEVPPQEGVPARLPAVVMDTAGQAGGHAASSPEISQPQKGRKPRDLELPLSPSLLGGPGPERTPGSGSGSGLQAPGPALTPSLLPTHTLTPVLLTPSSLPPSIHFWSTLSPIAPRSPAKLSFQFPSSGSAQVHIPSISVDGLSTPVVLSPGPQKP
# Method in brief: as §1
# [3] = target: T3, GABPA (Homo sapiens, UniProt Q06546 1-454); conditions: protein: recombinant; tags: N-terminal GST; dsDNA, one strand shown
# T3 sequence: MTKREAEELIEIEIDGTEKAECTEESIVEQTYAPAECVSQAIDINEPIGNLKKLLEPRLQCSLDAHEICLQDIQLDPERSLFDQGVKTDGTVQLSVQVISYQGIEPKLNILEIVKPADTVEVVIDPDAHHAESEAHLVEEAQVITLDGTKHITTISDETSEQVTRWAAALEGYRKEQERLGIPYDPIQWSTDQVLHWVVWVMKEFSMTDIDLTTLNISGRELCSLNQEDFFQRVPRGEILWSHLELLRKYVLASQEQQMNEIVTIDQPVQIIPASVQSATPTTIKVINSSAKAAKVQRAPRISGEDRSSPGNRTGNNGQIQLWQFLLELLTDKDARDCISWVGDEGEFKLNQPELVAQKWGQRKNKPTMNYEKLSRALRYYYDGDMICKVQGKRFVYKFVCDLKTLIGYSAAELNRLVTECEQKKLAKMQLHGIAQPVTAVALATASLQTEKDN
# Method in brief: as §1
# [4] = target: T4, ERG (Homo sapiens, UniProt P11308 1-479); conditions: protein: recombinant; tags: N-terminal GST; dsDNA, one strand shown
# T4 sequence: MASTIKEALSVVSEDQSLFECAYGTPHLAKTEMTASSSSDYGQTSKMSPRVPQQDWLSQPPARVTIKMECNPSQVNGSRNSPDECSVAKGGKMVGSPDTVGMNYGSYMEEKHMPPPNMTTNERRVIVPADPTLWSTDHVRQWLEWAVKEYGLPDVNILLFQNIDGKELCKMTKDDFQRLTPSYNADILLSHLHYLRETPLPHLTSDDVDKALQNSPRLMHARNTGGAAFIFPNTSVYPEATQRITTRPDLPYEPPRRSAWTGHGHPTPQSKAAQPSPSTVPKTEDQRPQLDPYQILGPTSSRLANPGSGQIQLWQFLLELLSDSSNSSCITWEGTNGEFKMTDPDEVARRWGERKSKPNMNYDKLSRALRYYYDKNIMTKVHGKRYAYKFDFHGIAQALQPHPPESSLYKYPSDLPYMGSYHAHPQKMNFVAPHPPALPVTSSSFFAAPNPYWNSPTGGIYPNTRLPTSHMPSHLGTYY
# Method in brief: as §1
# [5] = target: ELF1 (Homo sapiens, UniProt P32519 1-619); conditions: protein: recombinant; tags: N-terminal GST; dsDNA, one strand shown
# ELF1, sequence (P32519 whole entry): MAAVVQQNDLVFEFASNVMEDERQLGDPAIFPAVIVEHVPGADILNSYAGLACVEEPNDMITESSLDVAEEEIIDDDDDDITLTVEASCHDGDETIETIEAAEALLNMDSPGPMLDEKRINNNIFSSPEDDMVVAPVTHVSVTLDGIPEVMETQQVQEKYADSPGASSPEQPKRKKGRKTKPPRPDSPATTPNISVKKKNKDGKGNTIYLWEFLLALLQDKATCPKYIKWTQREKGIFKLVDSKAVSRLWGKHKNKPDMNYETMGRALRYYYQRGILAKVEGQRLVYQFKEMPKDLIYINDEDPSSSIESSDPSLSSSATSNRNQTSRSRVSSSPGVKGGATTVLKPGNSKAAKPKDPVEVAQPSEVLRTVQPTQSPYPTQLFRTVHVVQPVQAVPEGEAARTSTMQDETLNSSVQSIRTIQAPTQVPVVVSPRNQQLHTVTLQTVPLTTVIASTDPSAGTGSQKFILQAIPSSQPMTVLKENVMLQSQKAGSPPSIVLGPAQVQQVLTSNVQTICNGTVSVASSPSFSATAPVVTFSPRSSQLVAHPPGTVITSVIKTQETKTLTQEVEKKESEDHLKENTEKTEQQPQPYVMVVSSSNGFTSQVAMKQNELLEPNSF
# Method in brief: as §1
# [6] = target: T5, EHF (Homo sapiens, UniProt Q9NZC4 1-300); conditions: protein: recombinant; tags: N-terminal GST; dsDNA, one strand shown
# T5 sequence: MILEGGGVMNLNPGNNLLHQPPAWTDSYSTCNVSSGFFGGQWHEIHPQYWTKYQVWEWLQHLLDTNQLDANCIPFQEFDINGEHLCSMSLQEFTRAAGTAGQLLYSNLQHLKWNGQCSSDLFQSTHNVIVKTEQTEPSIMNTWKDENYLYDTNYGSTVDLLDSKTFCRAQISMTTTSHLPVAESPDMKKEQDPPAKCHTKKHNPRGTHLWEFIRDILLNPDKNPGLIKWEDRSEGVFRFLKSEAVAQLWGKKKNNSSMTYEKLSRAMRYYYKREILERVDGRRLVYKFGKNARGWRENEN
# Method in brief: as §1
# [7] = target: SPI1 (Homo sapiens, UniProt P17947 1-270); conditions: protein: recombinant; tags: N-terminal GST; dsDNA, one strand shown
# Method in brief: as §1
# [8] = target: SPIB (Homo sapiens, UniProt Q01892 1-262); conditions: protein: recombinant; tags: N-terminal GST; dsDNA, one strand shown
# SPIB, sequence (Q01892 whole entry): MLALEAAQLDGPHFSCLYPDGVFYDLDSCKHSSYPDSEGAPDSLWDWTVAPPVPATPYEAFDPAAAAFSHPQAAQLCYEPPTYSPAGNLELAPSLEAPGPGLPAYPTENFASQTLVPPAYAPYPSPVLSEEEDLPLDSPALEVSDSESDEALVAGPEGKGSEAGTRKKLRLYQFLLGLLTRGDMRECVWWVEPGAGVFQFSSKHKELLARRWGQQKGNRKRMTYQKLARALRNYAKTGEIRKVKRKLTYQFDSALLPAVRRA
# Method in brief: as §1
# [9] = target: T6, ELK3 (Homo sapiens, UniProt P41970 1-407); conditions: protein: recombinant; tags: N-terminal GST; dsDNA, one strand shown
# T6 sequence: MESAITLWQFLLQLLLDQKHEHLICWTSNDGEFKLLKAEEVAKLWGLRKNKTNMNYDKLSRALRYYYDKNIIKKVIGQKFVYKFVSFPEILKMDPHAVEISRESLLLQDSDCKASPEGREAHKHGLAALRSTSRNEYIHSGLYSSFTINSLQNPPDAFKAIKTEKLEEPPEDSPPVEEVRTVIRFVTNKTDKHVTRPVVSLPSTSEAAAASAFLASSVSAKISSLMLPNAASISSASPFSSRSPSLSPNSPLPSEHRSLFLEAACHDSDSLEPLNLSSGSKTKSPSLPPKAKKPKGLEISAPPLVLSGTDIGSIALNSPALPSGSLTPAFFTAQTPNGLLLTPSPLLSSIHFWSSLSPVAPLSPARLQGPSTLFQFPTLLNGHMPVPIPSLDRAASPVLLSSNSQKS
# Method in brief: as §1
# [10] = target: T7, FEV (Homo sapiens, UniProt Q99581 1-238); conditions: protein: recombinant; tags: N-terminal GST; dsDNA, one strand shown
# T7 sequence: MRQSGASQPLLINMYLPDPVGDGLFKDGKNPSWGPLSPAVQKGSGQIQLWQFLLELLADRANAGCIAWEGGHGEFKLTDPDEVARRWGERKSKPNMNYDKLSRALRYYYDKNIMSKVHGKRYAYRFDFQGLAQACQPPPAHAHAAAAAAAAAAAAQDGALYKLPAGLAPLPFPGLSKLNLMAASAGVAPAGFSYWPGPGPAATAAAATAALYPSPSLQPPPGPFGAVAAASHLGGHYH
# Method in brief: as §1
# [11] = target: ETV5 (Homo sapiens, UniProt P41161 1-510); conditions: protein: recombinant; tags: N-terminal GST; dsDNA, one strand shown
# ETV5, sequence (P41161 whole entry): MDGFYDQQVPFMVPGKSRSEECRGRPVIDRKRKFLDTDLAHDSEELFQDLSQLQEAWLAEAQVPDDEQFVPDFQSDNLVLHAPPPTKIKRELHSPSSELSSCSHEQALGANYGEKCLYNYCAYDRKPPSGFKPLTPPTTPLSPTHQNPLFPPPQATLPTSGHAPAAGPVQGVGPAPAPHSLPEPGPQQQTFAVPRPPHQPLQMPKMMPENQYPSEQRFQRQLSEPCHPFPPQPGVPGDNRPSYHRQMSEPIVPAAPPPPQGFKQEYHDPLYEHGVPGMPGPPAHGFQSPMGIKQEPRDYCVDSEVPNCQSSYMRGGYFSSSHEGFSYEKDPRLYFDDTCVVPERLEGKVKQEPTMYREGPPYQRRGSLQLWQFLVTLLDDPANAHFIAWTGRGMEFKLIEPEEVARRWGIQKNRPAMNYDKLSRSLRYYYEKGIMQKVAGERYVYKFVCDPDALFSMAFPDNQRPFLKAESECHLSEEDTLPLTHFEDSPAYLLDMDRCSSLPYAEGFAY
# Method in brief: as §1
# [12] = target: HSF1 (Homo sapiens, UniProt Q00613 1-529); conditions: protein: recombinant; tags: N-terminal GST; chain copies: 3; dsDNA, one strand shown
# HSF1, sequence (Q00613 whole entry): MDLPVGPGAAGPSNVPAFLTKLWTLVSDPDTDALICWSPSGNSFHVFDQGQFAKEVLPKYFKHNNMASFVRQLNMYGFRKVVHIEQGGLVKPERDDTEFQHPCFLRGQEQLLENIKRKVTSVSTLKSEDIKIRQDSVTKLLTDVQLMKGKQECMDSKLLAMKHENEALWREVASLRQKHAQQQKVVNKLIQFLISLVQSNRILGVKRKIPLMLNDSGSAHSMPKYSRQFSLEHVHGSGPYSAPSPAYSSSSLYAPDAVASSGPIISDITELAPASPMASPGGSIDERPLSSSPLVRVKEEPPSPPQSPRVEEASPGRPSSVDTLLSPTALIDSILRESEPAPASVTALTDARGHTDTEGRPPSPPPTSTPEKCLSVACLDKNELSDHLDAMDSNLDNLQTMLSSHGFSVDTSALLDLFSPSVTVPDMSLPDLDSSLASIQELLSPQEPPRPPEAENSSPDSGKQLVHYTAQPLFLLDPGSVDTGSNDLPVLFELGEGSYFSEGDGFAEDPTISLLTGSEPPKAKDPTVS
# Method in brief: as §1
# [13] = target: T8, SPIC (Homo sapiens, UniProt Q8N5J4 1-248); conditions: protein: recombinant; tags: N-terminal GST; dsDNA, one strand shown
# T8 sequence: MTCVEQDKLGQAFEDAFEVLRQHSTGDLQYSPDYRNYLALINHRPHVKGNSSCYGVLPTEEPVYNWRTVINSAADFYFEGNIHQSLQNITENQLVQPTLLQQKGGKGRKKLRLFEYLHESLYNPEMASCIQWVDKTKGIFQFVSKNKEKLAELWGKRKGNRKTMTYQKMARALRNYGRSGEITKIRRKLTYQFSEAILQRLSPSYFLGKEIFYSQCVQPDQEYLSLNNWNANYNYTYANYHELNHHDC
# Method in brief: as §1
# [14] = target: ELF4 (Homo sapiens, UniProt Q99607 1-663); conditions: protein: recombinant; tags: N-terminal GST; dsDNA, one strand shown
# ELF4, sequence (Q99607 whole entry): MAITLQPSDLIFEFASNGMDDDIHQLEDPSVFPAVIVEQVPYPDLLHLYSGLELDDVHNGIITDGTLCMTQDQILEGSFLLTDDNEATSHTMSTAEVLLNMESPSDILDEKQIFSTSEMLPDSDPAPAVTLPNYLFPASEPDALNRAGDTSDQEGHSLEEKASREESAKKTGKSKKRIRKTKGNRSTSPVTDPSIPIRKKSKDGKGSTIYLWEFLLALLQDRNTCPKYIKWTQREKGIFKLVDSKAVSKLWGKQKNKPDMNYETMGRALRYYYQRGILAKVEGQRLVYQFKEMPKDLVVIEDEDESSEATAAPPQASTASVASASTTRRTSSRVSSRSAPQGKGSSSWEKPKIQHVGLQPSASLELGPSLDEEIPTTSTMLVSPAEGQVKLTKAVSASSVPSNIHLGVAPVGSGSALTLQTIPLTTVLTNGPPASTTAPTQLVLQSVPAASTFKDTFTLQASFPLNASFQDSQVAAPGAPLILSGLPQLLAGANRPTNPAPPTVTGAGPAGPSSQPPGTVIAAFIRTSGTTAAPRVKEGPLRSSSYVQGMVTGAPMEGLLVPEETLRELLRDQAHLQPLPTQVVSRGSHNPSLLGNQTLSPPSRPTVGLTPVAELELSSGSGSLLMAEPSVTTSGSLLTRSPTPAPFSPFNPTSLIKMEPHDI
# Method in brief: as §1
# [15] = target: T9, ELK4 (Homo sapiens, UniProt P28324-2 1-405); conditions: protein: recombinant; tags: N-terminal GST; dsDNA, one strand shown
# T9 sequence: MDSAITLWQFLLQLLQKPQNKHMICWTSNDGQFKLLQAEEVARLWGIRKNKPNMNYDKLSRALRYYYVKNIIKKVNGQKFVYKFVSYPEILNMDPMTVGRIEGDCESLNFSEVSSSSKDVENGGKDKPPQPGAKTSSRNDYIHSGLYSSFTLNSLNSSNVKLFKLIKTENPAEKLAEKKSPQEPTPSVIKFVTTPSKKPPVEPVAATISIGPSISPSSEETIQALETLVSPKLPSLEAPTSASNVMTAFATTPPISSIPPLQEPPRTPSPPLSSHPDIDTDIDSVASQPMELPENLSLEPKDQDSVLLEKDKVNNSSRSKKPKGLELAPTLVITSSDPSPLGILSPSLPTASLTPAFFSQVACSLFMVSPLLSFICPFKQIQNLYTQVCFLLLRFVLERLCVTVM
# Method in brief: as §1
# [16] = target: T10, ETV2 (Homo sapiens, UniProt O00321 1-342); conditions: protein: recombinant; tags: N-terminal GST; dsDNA, one strand shown
# T10 sequence: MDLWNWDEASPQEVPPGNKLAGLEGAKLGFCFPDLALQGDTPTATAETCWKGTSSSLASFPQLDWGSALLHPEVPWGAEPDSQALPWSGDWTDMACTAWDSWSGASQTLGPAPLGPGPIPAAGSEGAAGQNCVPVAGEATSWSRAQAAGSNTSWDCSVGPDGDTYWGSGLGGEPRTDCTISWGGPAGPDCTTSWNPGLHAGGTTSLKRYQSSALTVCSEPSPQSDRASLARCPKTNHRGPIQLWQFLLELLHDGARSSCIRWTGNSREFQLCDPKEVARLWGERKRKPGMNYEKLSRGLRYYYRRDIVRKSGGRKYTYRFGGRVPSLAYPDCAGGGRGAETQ
# Method in brief: as §1
# [17] = target: T11, ELF3 (Homo sapiens, UniProt P78545 1-371); conditions: protein: recombinant; tags: N-terminal GST; dsDNA, one strand shown
# T11 sequence: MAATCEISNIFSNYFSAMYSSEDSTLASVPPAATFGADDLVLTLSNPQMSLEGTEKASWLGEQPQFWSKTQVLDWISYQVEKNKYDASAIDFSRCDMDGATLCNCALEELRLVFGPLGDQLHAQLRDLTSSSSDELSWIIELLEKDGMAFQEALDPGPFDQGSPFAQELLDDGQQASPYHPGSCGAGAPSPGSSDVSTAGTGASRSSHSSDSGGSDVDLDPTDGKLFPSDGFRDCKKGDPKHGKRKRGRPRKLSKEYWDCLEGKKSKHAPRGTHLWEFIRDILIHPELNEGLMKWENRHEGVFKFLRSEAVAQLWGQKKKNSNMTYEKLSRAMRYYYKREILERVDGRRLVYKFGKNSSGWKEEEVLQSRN
# Method in brief: as §1
# [18] = target: CRX (Homo sapiens, UniProt O43186 1-299); conditions: protein: recombinant; tags: N-terminal GST; dsDNA, one strand shown
# CRX, sequence (O43186 whole entry): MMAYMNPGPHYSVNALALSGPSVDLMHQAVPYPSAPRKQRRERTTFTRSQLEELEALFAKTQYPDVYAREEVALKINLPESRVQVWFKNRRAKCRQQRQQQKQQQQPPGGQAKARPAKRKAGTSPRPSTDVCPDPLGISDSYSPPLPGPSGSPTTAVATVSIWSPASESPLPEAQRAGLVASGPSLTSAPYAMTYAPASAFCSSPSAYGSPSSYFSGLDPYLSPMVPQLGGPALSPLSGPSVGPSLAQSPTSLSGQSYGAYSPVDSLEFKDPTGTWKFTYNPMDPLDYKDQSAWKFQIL
# Method in brief: as §1
# [19] = target: ETV1 (Homo sapiens, UniProt P50549 1-477); conditions: protein: recombinant; tags: N-terminal GST; dsDNA, one strand shown
# ETV1, sequence (P50549 whole entry): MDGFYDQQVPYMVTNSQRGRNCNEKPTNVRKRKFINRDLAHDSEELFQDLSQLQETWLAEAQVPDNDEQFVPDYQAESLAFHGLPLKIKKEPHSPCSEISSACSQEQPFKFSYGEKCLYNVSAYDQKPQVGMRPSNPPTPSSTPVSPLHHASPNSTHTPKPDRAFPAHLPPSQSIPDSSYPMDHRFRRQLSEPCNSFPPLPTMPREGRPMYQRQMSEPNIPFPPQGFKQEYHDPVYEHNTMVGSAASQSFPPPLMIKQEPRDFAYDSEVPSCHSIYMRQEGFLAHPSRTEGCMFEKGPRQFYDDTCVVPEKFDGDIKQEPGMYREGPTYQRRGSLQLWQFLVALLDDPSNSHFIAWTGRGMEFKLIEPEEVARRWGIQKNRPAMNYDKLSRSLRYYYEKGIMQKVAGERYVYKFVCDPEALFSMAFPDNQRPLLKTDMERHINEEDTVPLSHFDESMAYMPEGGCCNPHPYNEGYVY
# Method in brief: as §1
sequence,measurement,setting,value
GTTATT,binding signal,[1],"1.16 fold enrichment (6-mer frequency, TF over GST control)"
same,binding signal,[2],"1.23 fold enrichment (6-mer frequency, TF over GST control)"
same,binding signal,[3],"1.17 fold enrichment (6-mer frequency, TF over GST control)"
same,binding signal,[4],"1.15 fold enrichment (6-mer frequency, TF over GST control)"
same,binding signal,[5],"1.05 fold enrichment (6-mer frequency, TF over GST control)"
same,binding signal,[6],"1.08 fold enrichment (6-mer frequency, TF over GST control)"
same,binding signal,[7],"1.28 fold enrichment (6-mer frequency, TF over GST control)"
same,binding signal,[8],"1.09 fold enrichment (6-mer frequency, TF over GST control)"
same,binding signal,[9],"1.23 fold enrichment (6-mer frequency, TF over GST control)"
same,binding signal,[10],"1.08 fold enrichment (6-mer frequency, TF over GST control)"
same,binding signal,[11],"1.26 fold enrichment (6-mer frequency, TF over GST control)"
same,binding signal,[12],"1.19 fold enrichment (6-mer frequency, TF over GST control)"
same,binding signal,[13],"1.29 fold enrichment (6-mer frequency, TF over GST control)"
same,binding signal,[14],"1.16 fold enrichment (6-mer frequency, TF over GST control)"
same,binding signal,[15],"1.17 fold enrichment (6-mer frequency, TF over GST control)"
same,binding signal,[16],"1.27 fold enrichment (6-mer frequency, TF over GST control)"
same,binding signal,[17],"1.22 fold enrichment (6-mer frequency, TF over GST control)"
same,binding signal,[18],"1.32 fold enrichment (6-mer frequency, TF over GST control)"
same,binding signal,[19],"1.12 fold enrichment (6-mer frequency, TF over GST control)"

# Reference: PMC7862700, “An all-to-all approach to the identification of sequence-specific readers for epigenetic DNA modifications on cytosine”
